Inconclusive results are not listed. Unmarked numbers belong to inactive results. Activity calls are given as the source filed them. The call rests on the fitted dose curve; in most records, active means well fitted inhibition curve with a large enough effect; inconclusive means small, poorly fitted or top-dose-only effect; inactive means flat fitted curve, though single readings scatter.
On the % scale 0 is the no-effect control and ±100 the full control effect; potency means the concentration at half of the fitted maximal effect.

The nature of this test: Primary qHTS for inhibitors of nuclear receptor binding SET domain protein 2 (NSD2) in an isogenic RCH-ACV NSD2 p.E1099K mutant (9B) (AID 1645876). Further: nearly all actives have a fitted effect of over 70% in size. The following applies: RCH-ACV (leukaemia line) NSD2 E1099K (9B) viability, CellTiter-Glo, 72 h; series mostly up to 44.9 µM; activity change, negative = viability loss: at the top concentration.
On to `CC(C)=CCCC1(C)/C=C/C(OC(=O)C=C(C)C)C(C)(O)/C=C/C(=O)/C(CO)=C\C1` (stereo not drawn), for which the Potency is 11.2 µM (active).
`CC(C)c1ccc(NC(=O)Cn2cnc3c2c(=O)n(C)c(=O)n3C)cc1`: the “activity change, negative = viability loss” value was -27.7%.
In the case of `O=C(Nc1ncc([N+](=O)[O-])s1)c1ccccc1O`, the “activity change, negative = viability loss” value is -16.3%.
For the compound `Cn1cc(C2=C(c3coc4ccccc34)C(=O)NC2=O)c2cc(Br)ccc21`, the Potency was 18.4 µM (active).
Consider `N#Cc1cc(C2=Nc3ccc(Br)cc3NC(=O)C2)ccn1`, for which the “activity change, negative = viability loss” value was -23.5%.
Turning to `C/C=C(/C)C(=O)OC1CC(C)(C)CC2C3=CCC4C5(C)CCC(O[C@@H]6O[C@H](C(=O)O)[C@@H](O)[C@H](O)[C@H]6O[C@@H]6O[C@H](CO)[C@H](O)[C@H](O[C@@H]7OC[C@H](O)[C@H](O)[C@H]7O[C@@H]7O[C@H](CO)[C@@H](O)[C@H](O)[C@H]7O)[C@H]6O)C(C)(C)C5CCC4(C)C3(C)C(O)C(O)C12CO` (stereo partly drawn), the Potency is 2.18 µM (active).
On the same count and under the same terms, next, `CC(=O)N[C@H]1[C@H](O[C@H]2CC[C@@]3(C)C(CC[C@]4(C)C3CC=C3C5CC(C)(C)CC[C@]5(C(=O)O)C(O)C[C@]34C)C2(C)C)O[C@H](CO[C@@H]2O[C@H](C)[C@H](O)[C@H](O)[C@H]2O[C@@H]2OC[C@@H](O)[C@H](O)[C@H]2O)[C@@H](O)[C@@H]1O` (stereo partly drawn): 2.45 µM (active).
For the compound `C/C=C(/C)C(=O)O[C@@H]1C[C@@H](OC(=O)CC(C)C)C2(C)C3C(=O)C=C(C)C2C3C1(C)C` (stereo partly drawn), the “activity change, negative = viability loss” value was -26.3% [at 17.3 µM].
Take `COc1c2c(nc3occc13)C(CC=C(C)C)(OC)C(O)CC2` (stereo not drawn): the “activity change, negative = viability loss” value is -29.2%.
Regarding `C/C(=C\Cc1c(O)c(Cl)c(C)c(C=O)c1O)CC/C=C(\C)[C@H]1CC(=O)C(C)(C)O1`, the Potency was 2.52 µM (active).
Regarding `O=C1COC2(CCN(S(=O)(=O)c3ccc(-c4ccc5cccnc5c4)cc3)CC2)CN1C1CC1`, the “activity change, negative = viability loss” value is -25%.
Consider `C=C(C)[C@@H]1CC[C@]2(C(=O)O)CC[C@]3(C(=O)O)[C@H](CCC4[C@@]5(C)CCC(=O)C(C)(C)C5CC[C@]43C)C12` (stereo partly drawn), for which the Potency was 11.2 µM (active).
For `C=C1/C(=C/C=C2\CCC[C@@]3(C)C2CCC3[C@H](C)/C=C/[C@@H](O)C2CC2)C[C@@H](O)C[C@@H]1O` (stereo partly drawn), the Potency is 23 µM (active).
Take `COc1cc(C(=O)O)ccc1NC(=O)C1NC(CC(C)(C)C)C(C#N)(c2ccc(Cl)cc2F)C1c1cccc(Cl)c1F` (stereo not drawn): the “activity change, negative = viability loss” value is 4.28%.
Take `C=C[C@H](/C=C\c1ccc(O)cc1)c1ccc(O)cc1`: the Potency was 16.3 µM (active).
As for `CC(C)C[C@H](CO)Nc1nc(S[C@@H](C)c2ccccc2)nc2nc(N)sc12`, the Potency was 26.3 µM (active).
The same measure, in the same setting: next, `CCC(C(C)O)n1ncn(-c2ccc(N3CCN(c4ccc(OCC5COC(Cn6cncn6)(c6ccc(F)cc6F)C5)cc4)CC3)cc2)c1=O` (stereo not drawn): 2.05 µM (active).
In the case of `O=C(Cc1cccc(OC(F)(F)F)c1)Nc1ccc(CCCCc2nnc(NC(=O)Cc3ccccn3)s2)nn1`, the “activity change, negative = viability loss” value was -26.3%.
For the compound `C=C1C(=O)O[C@H]2CC(=C)[C@H]3CC[C@@](C)(O)[C@@H]3CC12` (stereo partly drawn), the Potency was 12.9 µM (active).
Still for that read-out and setting: next, `Cc1cc(CS(=O)(=O)c2ccccc2)cc(OCc2ccc(CN3CCCC3CO)cc2)c1` (stereo not drawn): 14.5 µM (active); `CN1CCN(c2ccc(Nc3cc(-c4cccc(-n5ccc6cc(C7CC7)cc(F)c6c5=O)c4CO)cn(C)c3=O)nc2)CC1`: 20.6 µM (active).
As for `C=C(C)C1=C[C@@]2(C)C(=CC1=O)CC[C@@H](O)[C@@H]2C`, the “activity change, negative = viability loss” value is -23.4%.
Same read-out and setting: next, `Cc1ccc(OC[C@H](O)[C@H](C)NC(C)C)c2c1CCC2`: -20.2%; `C/C=C(\C)C(=O)O[C@H]1C[C@](C)(O)[C@H]2CC=C(C)[C@H]2[C@@H]2OC(=O)[C@H](C)[C@H]21`: -33.9%.
As for `CCC/C=C/C(=O)O[C@H]1CC(C)(C)CC2[C@@]13[C@H](O)C[C@]1(C)[C@@]2(CCC2[C@@]4(C)CC[C@H](O[C@@H]5O[C@H](C(=O)O)[C@@H](O)[C@H](O[C@@H]6O[C@H](CO)[C@H](O)[C@H](O)[C@H]6O[C@@H]6O[C@@H](C)[C@H](O)[C@@H](O)[C@H]6O[C@@H]6OC[C@](O)(CO)[C@H]6O)[C@H]5O[C@@H]5O[C@H](CO)[C@H](O)[C@H](O)[C@H]5O)C(C)(C)C4CC[C@]21C)O[C@H]3O` (stereo partly drawn), the Potency is 1.73 µM (active).
Consider `CC1(C=O)CCCC2(C)C1CCC13CC(CO)C(CCC12)C3` (stereo not drawn), for which the “activity change, negative = viability loss” value was -15.1%.
Same read-out and setting: next, `CC(=O)O[C@@H]1C2=C(O)C(=O)[C@](C)(OC(C)=O)C(=O)C2=CO[C@@]12O[C@@H](C)CC[C@H]2OC(C)=O`: -25.8% [at 17.3 µM].
On to `C[C@@]12C(=O)N(c3ccc(C(=O)Nc4cccc5cccnc45)cc3)C(=O)[C@@H]1[C@@H]1C=C[C@H]2C1`, for which the “activity change, negative = viability loss” value is -26.7%.

The values above are taken from PubChem BioAssay (NCATS).
